The text below walks through data of the antibiotic and cytotoxicity screens of Wong et al. (2023).

Molecules are shown by their SMILES. Screen size: about 39,000 compounds; about 3,300 (8.5%) were called active. What follows is part of a selection rich in actives, with near analogues and random picks from the rest.

The subject of the experiment is HepG2. Briefly: cytotoxicity call (relative viability < 0.9). The following applies: 10 µM.
In the case of `CN(C)C(=O)C[C@@H]1C=C[C@H](NC(=O)C2CC2)[C@@H](CO)O1`, the cytotoxicity call was “inactive”. To `O=C(Cn1cc(CN2C(=O)COC[C@H]2c2ccccc2)nn1)N1CCC2(CC1)C(=O)NCN2c1ccccc1` belongs “inactive”; to `CCCCCCCCCCCCCCCC(=O)OCC(NC(=O)C(Cl)Cl)C(O)c1ccc([N+](=O)[O-])cc1` (centres undefined), “inactive”. For `C[C@@H]1CN([C@H](C)CO)C(=O)CCCn2nncc2CO[C@@H]1CN(C)C(=O)CCCN(C)C` the value was “inactive”.

With `C[C@@H]1CN([C@@H](C)CO)C(=O)c2cc(NC(=O)Cn3cnnn3)ccc2O[C@H]1CN(C)Cc1ccc(Oc2ccccc2)cc1`, the cytotoxicity call is “inactive”. To `COCCOC(=O)N1C(=O)[C@@]2(c3cc(C#CCCO)ccc31)[C@H](c1ccc(O)cc1)N1[C@H](c3ccccc3)[C@H](c3ccccc3)OC(=O)[C@H]1[C@@H]2C(=O)N1CCc2cc(OC)c(OC)cc2C1` belongs “inactive”; to `O=C(NC1=C(c2ccc(OC(F)(F)F)cc2)C(=O)c2ccccc2C1=O)c1ccc(Br)cc1`, “inactive”.

As to `C[C@H]1CN([C@@H](C)CO)C(=O)c2cccc(NC(=O)C3CCCCC3)c2O[C@H]1CN(C)S(=O)(=O)c1cn(C)cn1`, the cytotoxicity call is “inactive”. Take `CC(=O)N1[C@H](Cn2cncn2)C[C@H]2CN(C(N)=O)CC[C@H]21`: the cytotoxicity call is “inactive”. For `C[C@@H]1CN([C@H](C)CO)C(=O)c2cc(-c3ccc(C(=O)N(C)C)cc3)cnc2O[C@@H]1CN(C)C(=O)CN(C)C` the value was “inactive”; for `CCCC(=O)Nc1ccc2c(c1)C(=O)N(C)C[C@@H](OC)[C@H](C)CN(Cc1cc(-c3ccccc3)on1)[C@H](C)CO2`, “inactive”; for `COc1ccc(NC(=O)Nc2ccc3c(c2)CC(=O)N([C@H](C)CO)C[C@@H](C)[C@H](CN(C)Cc2ccc(-c4ccccc4)cc2)O3)cc1`, “inactive”. To `O=C(C[C@H]1CC[C@@H]2[C@H](COC[C@@H](O)CN2C(=O)Nc2cccc(Cl)c2)O1)NCc1ccccc1F` belongs “active”. Regarding `Cc1ccc(S(=O)(=O)Nc2ccc3c(c2)CC(=O)N([C@H](C)CO)C[C@H](C)[C@@H](CN(C)S(C)(=O)=O)O3)cc1`, the cytotoxicity call is “inactive”. To `C[C@@H]1CN([C@@H](C)CO)C(=O)c2cccc(NC(=O)Nc3ccc(C(F)(F)F)cc3)c2O[C@@H]1CN(C)Cc1ccc(C(=O)Nc2ccccc2N)cc1` belongs “active”; to `C[C@@H]1CN([C@@H](C)CO)S(=O)(=O)c2ccc(C#CC(C)(C)O)cc2O[C@H]1CN(C)C(=O)CN(C)C`, “inactive”; to `C[C@H]1CCCCO[C@@H](CN(C)C(=O)Nc2ccc(F)cc2)[C@@H](C)CN([C@@H](C)CO)C(=O)c2cc(NC(=O)Nc3ccc(C(F)(F)F)cc3)ccc2O1`, “inactive”. For `CC(C)Cc1ccc(C(C)C(=O)O)cc1` (centres undefined) the value was “inactive”; for `C[C@H](CO)N1C[C@H](C)[C@@H](CN(C)S(C)(=O)=O)Oc2cc(C#Cc3ccc(F)cc3)ccc2S1(=O)=O`, “inactive”; for `CC1(C)NC(=O)N(c2ccc([N+](=O)[O-])c(C(F)(F)F)c2)C1=O`, “inactive”. For `C[C@@H]1CN([C@@H](C)CO)C(=O)c2cc(C#CC3CC3)cnc2O[C@H]1CN(C)S(=O)(=O)c1cccc(F)c1` the value was “inactive”; for `COc1ccc(S(=O)(=O)N(C)C[C@@H]2Oc3ccc(NS(=O)(=O)c4ccccc4)cc3CC(=O)N([C@H](C)CO)C[C@@H]2C)cc1`, “inactive”.

On to `COc1ccc(S(=O)(=O)Nc2ccc3c(c2)C(=O)N([C@H](C)CO)C[C@@H](C)[C@H](CN(C)C(=O)C2CCCCC2)OCCCC[C@H](C)O3)cc1`, for which the cytotoxicity call was “inactive”. In the case of `COc1ccc(NC(=O)Nc2ccc3c(c2)C(=O)N([C@H](C)CO)C[C@H](C)[C@H](CN(C)S(=O)(=O)c2ccc(OC)cc2)OCCCC[C@@H](C)O3)cc1`, the cytotoxicity call was “inactive”. For `C[C@H](CO)N1C[C@H](C)[C@@H](CN(C)Cc2ccc(Cl)c(Cl)c2)Oc2ccc(NC(=O)Nc3ccc(C(F)(F)F)cc3)cc2C1=O` the value was “active”. Take `COc1ccc(NC(=O)N(C)C[C@H]2Oc3ncc(C#CCN(C)C)cc3C(=O)N([C@H](C)CO)C[C@H]2C)cc1`: the cytotoxicity call was “inactive”. To `C#CCN1C(=O)N(C(=O)c2ccccc2)[C@@]2(COCc3ccc(OC)cc3)Oc3ccccc3[C@@H]1[C@H]2CO[Si](C)(C)C(C)(C)C` belongs “inactive”; to `CCCNCC(O)COc1ccccc1C(=O)CCc1ccccc1.Cl` (centres undefined), “active”. For `C[C@@H]1CN([C@@H](C)CO)C(=O)Cc2cc(NS(=O)(=O)c3ccc(F)cc3)ccc2O[C@H]1CN(C)Cc1ccc(Cl)c(Cl)c1` the value was “inactive”. `Cc1c[nH]c2ccccc12`: the cytotoxicity call is “inactive”. Regarding `C[C@@H]1CN([C@H](C)CO)C(=O)c2cccc(NC(=O)Nc3ccc(C(F)(F)F)cc3)c2O[C@@H]1CN(C)Cc1ccc(C(F)(F)F)cc1`, the cytotoxicity call was “active”. For `Cn1cnc(CCNC(=O)C[C@H]2CC[C@H]3[C@@H](COC[C@@H](O)CN3C(=O)Nc3ccc(C(F)(F)F)cc3)O2)c1` the value was “inactive”; for `COc1ccc(NC(=O)Nc2ccc3c(c2)C(=O)N([C@H](C)CO)C[C@H](C)[C@H](CN(C)Cc2ccc(C(=O)Nc4ccccc4N)cc2)O3)cc1`, “inactive”; for `C[C@@H]1CN([C@H](C)CO)C(=O)c2cc(NC(=O)Nc3ccccc3)ccc2O[C@@H]1CN(C)C(=O)Nc1ccc(C(F)(F)F)cc1`, “inactive”.

For `C[C@H](O)C#Cc1ccc2c(c1)O[C@H](CN(C)C(=O)c1ccncc1)[C@@H](C)CN([C@H](C)CO)S2(=O)=O`, the cytotoxicity call is “inactive”.

With `C[C@@H]1CCCCO[C@@H](CN(C)S(=O)(=O)c2cn(C)cn2)[C@@H](C)CN([C@H](C)CO)C(=O)c2cc(N(C)C)ccc2O1`, the cytotoxicity call is “inactive”. With `C[C@@H]1CN([C@@H](C)CO)C(=O)c2cc(NC(=O)Nc3ccc(C(F)(F)F)cc3)ccc2O[C@@H](C)CCCCO[C@H]1CN(C)Cc1ccncc1`, the cytotoxicity call is “inactive”. `C[C@H](CO)N1C[C@H](C)[C@H](CN(C)Cc2ccc(C(=O)Nc3ccccc3N)cc2)Oc2ccc(NC(=O)Nc3ccc(F)cc3)cc2C1=O`: the cytotoxicity call was “inactive”. To `C[C@@H]1CCCCO[C@@H](CN(C)S(=O)(=O)c2ccc(Cl)cc2)[C@H](C)CN([C@H](C)CO)C(=O)c2cc(NC(=O)Nc3ccc(C(F)(F)F)cc3)ccc2O1` belongs “inactive”; to `CCNC(=S)N1CCCC[C@@H]1CO`, “inactive”; to `O=C(C[C@H]1CC[C@@H]2[C@H](COC[C@H](O)CN2S(=O)(=O)c2ccc(Oc3ccccc3)cc2)O1)NCCN1CCCCC1`, “inactive”. To `Brc1cccc2ocnc12` belongs “inactive”. For `C[C@@H]1CN([C@H](C)CO)C(=O)c2cc(NS(=O)(=O)c3ccc(Cl)cc3)ccc2O[C@H]1CN(C)Cc1ccc(-c2ccccc2)cc1` the value was “inactive”; for `C[C@@H]1CN([C@H](C)CO)C(=O)c2cc(NC(=O)Nc3cccc4ccccc34)ccc2O[C@@H]1CN(C)Cc1ccc(Oc2ccccc2)cc1`, “active”; for `CO[C@H]1CN(C)C(=O)c2cc(NC(=O)C3CC3)ccc2OC[C@@H](C)N(C(=O)C2CCOCC2)C[C@H]1C`, “inactive”.

Take `Cc1ccc(S(=O)(=O)N(C)C[C@H]2OCCCC[C@H](C)Oc3ccc(NC(=O)Nc4cccc5ccccc45)cc3C(=O)N([C@H](C)CO)C[C@H]2C)cc1`: the cytotoxicity call was “inactive”. Take `CC[n+]1oc(-c2ccccc2)cc1C`: the cytotoxicity call is “active”. For `COc1ccc([C@H]([C@H](Cc2ccccc2)OC(C)=O)N(C[C@H](/C=C/c2ccccc2)NC(=O)C(Cl)(Cl)Cl)[C@@H](Cc2ccccc2)C(OC)OC)cc1` the value was “inactive”; for `C[C@H]1CN([C@@H](C)CO)C(=O)c2cc(NC(=O)Nc3ccc(C(F)(F)F)cc3)ccc2O[C@H]1CN(C)C(=O)Nc1cccc2ccccc12`, “inactive”. As to `COc1ccc([Si](C)(C)[C@@H]2[C@@H](CCO)O[C@]3(C(=O)N(Cc4ccc(N(C=O)c5ccccc5)cc4)c4ccccc43)[C@H]2C)cc1`, the cytotoxicity call is “active”. Consider `O=C1CN(S(=O)(=O)Cc2ccccc2)C[C@@H]2[C@H](c3ccc(C#Cc4ccc(F)cc4)cc3)[C@@H](CO)N12`, for which the cytotoxicity call is “inactive”. To `C[C@@H]1CN([C@@H](C)CO)C(=O)Cc2cc(NC(=O)Nc3ccc(C(F)(F)F)cc3)ccc2O[C@H]1CN(C)Cc1ccc(Oc2ccccc2)cc1` belongs “inactive”; to `NCCN1CCOCC1`, “inactive”. For `CCCC#Cc1ccc2c(c1)O[C@@H](CN(C)S(=O)(=O)c1cccc(OC)c1)[C@@H](C)CN([C@H](C)CO)S2(=O)=O` the value was “inactive”; for `COc1ccc(NC(=O)Nc2ccc3c(c2)C(=O)N([C@@H](C)CO)C[C@@H](C)[C@H](CN(C)Cc2ccc(Oc4ccccc4)cc2)O3)cc1`, “inactive”; for `C[C@@H]1CCCCO[C@H](CN(C)C(=O)Nc2ccc3c(c2)OCO3)[C@@H](C)CN([C@@H](C)CO)C(=O)c2cc(NS(=O)(=O)c3ccccc3)ccc2O1`, “inactive”. For the molecule `COc1cc(C=CC(=O)N2CCCCCCC2)cc(OC)c1OC`, the cytotoxicity call is “inactive”. For `C=C(NC(=O)C(=C)NC(=O)c1csc(C2=N[C@@H]3c4csc(n4)[C@@H]4NC(=O)c5csc(n5)[C@H](C(C)(O)[C@@H](C)O)NC(=O)[C@H]5CSC(=N5)/C(=C/C)NC(=O)[C@H]([C@@H](C)O)NC(=O)c5csc(n5)[C@]3(CC2)NC(=O)[C@@H](C)NC(=O)C(=C)NC(=O)[C@@H](C)NC(=O)[C@@H]([C@H](C)CC)N[C@H]2C=Cc3c([C@@H](C)O)cc(nc3[C@@H]2O)C(=O)O[C@H]4C)n1)C(N)=O` (some centres undefined) the value was “inactive”; for `COCC(=O)N1C[C@H](C)[C@H](OC)CN(C)C(=O)c2cc(NC(=O)Nc3ccccc3)ccc2OC[C@H]1C`, “inactive”.
